According to PubChem BioAssay (NCATS):
Results filed as inconclusive are left out. Active and inactive are the calls of the source. Unless noted, calls follow the shape of the dose curve; as a rule, active = well fitted curve in the direction sought with a large enough effect; inconclusive = small, poorly fitted or top-dose-only effect, or another doubt; inactive = no such curve, though single readings can be large; an effect the other way counts as inactive or inconclusive.

Key:
[1] = target: Estrogen receptor (Homo sapiens) (UniProt P03372); assay: qHTS assay for small molecule antagonists of estrogen receptor alpha signaling (AID 588513; active = well fitted curve in the direction sought with a large enough effect in the signal ratio, with a control signal flat, not every such curve was filed as active; the % refers to the signal ratio; also: % is scaled to controls: 0 for no effect and ±100 for the full control effect)
Estrogen receptor (Homo sapiens), sequence (P03372 whole entry, looked up): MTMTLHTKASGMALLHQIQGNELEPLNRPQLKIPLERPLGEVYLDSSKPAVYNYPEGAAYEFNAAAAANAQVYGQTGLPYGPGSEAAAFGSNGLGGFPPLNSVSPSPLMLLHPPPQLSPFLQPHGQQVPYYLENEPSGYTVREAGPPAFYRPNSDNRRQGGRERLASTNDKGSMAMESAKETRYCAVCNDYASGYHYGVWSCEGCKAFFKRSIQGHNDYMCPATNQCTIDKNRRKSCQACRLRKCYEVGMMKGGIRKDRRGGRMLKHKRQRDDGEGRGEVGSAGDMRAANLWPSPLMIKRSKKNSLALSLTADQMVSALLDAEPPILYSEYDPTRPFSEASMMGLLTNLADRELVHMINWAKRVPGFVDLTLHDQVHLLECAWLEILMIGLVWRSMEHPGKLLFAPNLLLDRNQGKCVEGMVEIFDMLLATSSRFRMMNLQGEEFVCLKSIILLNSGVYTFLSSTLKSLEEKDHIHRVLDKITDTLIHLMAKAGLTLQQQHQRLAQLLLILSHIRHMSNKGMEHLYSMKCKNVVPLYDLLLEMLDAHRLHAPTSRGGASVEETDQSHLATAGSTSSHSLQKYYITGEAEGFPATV
Procedure, shortened: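 Fluorescence from CCF4 substrate after 2 h at room temperature gave reporter activity; cells had been exposed to compound and 0.5nM 17-beta-estradiol for 18 h at 37 C. Hill-equation fitting yielded IC50 and maximal response.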

[2] = target: Peroxisome proliferator-activated receptor gamma (Homo sapiens) (UniProt P37231); assay: qHTS assay for small molecule agonists of peroxisome proliferator-activated receptor gamma signaling (AID 588536; active = well fitted curve in the direction sought with a large enough effect in the signal ratio, with a control signal flat, not every such curve was filed as active; the % refers to the signal ratio;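 also: 0% = DMSO basal wells and 100% = rosiglitazone at 2 µM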)
Peroxisome proliferator-activated receptor gamma (Homo sapiens), sequence (P37231 whole entry, looked up): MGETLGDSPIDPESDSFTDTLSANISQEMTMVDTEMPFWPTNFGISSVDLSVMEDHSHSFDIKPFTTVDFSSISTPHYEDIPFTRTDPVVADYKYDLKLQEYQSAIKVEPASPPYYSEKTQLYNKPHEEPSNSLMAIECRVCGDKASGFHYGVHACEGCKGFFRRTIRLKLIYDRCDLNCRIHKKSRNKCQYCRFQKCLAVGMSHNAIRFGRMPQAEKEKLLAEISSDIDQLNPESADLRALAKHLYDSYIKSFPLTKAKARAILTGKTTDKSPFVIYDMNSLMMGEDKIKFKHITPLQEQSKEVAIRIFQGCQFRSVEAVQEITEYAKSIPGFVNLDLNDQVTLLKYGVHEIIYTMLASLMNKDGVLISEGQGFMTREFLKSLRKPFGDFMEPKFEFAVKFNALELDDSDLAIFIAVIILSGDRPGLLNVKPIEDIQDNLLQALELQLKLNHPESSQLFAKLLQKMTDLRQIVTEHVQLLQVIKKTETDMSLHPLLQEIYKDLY
Procedure, shortened: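 PPAR-gamma-UAS-bla HEK293 cells in medium with 1% charcoal/dextran-treated FBS were exposed to compounds for 16 h at 37 C. Beta-lactamase activity was read with CCF4 substrate (405 nm excitation, 460/530 nm emission).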

[3] = target: Peroxisome proliferator-activated receptor gamma (Homo sapiens) (UniProt P37231); assay: qHTS assay for small molecule antagonists of peroxisome proliferator-activated receptor gamma signaling (AID 588537; active = well fitted inhibition curve with a large enough effect in the signal ratio, with a control signal flat, not every such curve was filed as active; the % refers to the signal ratio;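 also: reporter cells co-stimulated with 50 nM rosiglitazone agonist during compound treatment; % of control where 0% means no effect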)
Procedure, shortened: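 Inhibitors of agonist-stimulated UAS-bla reporter activity were sought in HEK293 cells; rosiglitazone (50 nM) defined full signal and DMSO baseline. Curves fitted to Hill model gave IC50 and efficacy.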

[4] = target: Vitamin D3 receptor (Homo sapiens) (UniProt P11473); assay: qHTS assay for small molecule agonists of vitamin D receptor signaling (AID 588543; calls by dose curve;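 also: 0% = DMSO basal and 100% = reference agonist control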)
Vitamin D3 receptor (Homo sapiens), sequence (P11473 whole entry, looked up): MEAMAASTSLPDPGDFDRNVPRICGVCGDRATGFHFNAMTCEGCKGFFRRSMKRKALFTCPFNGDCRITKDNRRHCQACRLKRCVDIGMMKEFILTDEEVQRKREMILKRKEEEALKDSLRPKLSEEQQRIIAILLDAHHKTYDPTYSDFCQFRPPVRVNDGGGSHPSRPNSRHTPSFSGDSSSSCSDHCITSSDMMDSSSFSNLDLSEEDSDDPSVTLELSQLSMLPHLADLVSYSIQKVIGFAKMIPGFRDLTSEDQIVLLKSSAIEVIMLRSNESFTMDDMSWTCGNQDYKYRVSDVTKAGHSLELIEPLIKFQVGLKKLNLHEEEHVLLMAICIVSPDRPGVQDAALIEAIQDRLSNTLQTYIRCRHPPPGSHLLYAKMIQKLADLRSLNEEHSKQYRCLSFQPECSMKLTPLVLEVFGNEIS
Procedure, shortened: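 Reporter cells (HEK293T, VDR-UAS-bla) were seeded in medium with 2% charcoal-stripped serum and incubated 5 h, then compounds in concentration series were added for 16 h at 37 °C. Stimulation was scaled between DMSO basal and 50 nM 1α,25-dihydroxyvitamin D3.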

[5] = qHTS assay for small molecule agonists of retinoid X receptor alpha signaling (AID 588544; calls by dose curve;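 as to activation: 0% = DMSO basal wells and 100% = reference agonist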); conditions: HEK293T RXRa-UAS-bla, beta-lactamase reporter, 18 h; 530 nm emission
[6] = target: Retinoic acid receptor RXR-alpha (Homo sapiens) (UniProt P19793); assay: as above
Retinoic acid receptor RXR-alpha (Homo sapiens), sequence (P19793 whole entry, looked up): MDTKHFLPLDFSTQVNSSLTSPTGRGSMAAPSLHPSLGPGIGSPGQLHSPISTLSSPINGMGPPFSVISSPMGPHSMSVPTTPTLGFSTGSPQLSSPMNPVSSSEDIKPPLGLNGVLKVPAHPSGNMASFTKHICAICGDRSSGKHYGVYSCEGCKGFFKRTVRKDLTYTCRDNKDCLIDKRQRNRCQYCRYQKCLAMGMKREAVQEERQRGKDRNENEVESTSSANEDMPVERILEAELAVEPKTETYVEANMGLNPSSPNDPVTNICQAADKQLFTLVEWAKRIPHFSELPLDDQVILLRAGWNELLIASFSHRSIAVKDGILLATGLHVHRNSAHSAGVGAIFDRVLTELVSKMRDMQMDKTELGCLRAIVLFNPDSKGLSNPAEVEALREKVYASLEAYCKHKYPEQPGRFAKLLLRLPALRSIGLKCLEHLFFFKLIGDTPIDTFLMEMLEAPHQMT

[7] = qHTS assay for small molecule antagonists of retinoid X receptor alpha signaling (AID 588546; active = well fitted inhibition curve with a large enough effect in the signal ratio, with a control signal flat, not every such curve was filed as active; the % refers to the signal ratio;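 also: cells stimulated with 9-cis-retinoic acid as agonist; % is scaled to controls: 0 for no effect and ±100 for the full control effect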); conditions: HEK293T RXRa-UAS-bla, beta-lactamase ratio, antagonist mode; measured here: W530 green channel, cytotoxicity proxy
Procedure, shortened: (§1)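 Beta-lactamase reporter inhibition, read as CCF4 fluorescence ratio (ex 405, em 460/530 nm) after 2 h at RT. HEK293T UAS-bla cells, 2500/well, were stimulated with 9-cis-RA at 500 or 100 nM final alongside test compound for 18 h at 37 C.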

[8] = target: Retinoic acid receptor RXR-alpha (Homo sapiens) (UniProt P19793); assay: as above; conditions: HEK293T RXRa-UAS-bla, beta-lactamase ratio, antagonist mode
Procedure, shortened: as §1

[9] = target: Thyroid hormone receptor beta (Homo sapiens) (UniProt P10828); assay: qHTS assay for small molecule antagonists of thyroid hormone receptor beta signaling (AID 588547; active = well fitted inhibition curve with a large enough effect in the signal ratio, with a control signal flat, not every such curve was filed as active; the % refers to the signal ratio;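 also: cells stimulated with 0.4 nM T3 agonist during compound exposure; series mostly up to about 77 µM; % is scaled to controls: 0 for no effect and ±100 for the full control effect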); conditions: TR-UAS-bla HEK293, beta-lactamase ratio, antagonist mode, 18 h
Thyroid hormone receptor beta (Homo sapiens), sequence (P10828 whole entry, looked up): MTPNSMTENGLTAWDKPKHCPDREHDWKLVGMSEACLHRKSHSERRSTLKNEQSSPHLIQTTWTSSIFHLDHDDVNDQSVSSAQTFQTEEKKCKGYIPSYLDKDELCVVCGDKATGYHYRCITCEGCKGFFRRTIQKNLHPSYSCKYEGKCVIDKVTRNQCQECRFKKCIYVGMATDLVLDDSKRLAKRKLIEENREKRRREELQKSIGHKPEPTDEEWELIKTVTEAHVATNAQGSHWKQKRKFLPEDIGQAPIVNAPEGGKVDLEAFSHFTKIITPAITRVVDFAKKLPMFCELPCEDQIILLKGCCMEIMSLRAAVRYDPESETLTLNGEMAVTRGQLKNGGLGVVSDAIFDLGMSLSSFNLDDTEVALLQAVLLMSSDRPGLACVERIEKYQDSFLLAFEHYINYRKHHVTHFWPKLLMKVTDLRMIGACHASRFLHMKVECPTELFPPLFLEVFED
Procedure, shortened: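 Inhibition of T3-driven (0.4nM final) beta-lactamase reporter activity was measured over 0.59 nM to 92 uM compound after 18 h at 37 C. The cells were GripTite HEK293 TR-UAS-bla in charcoal/dextran-stripped serum, with CCF4 ratio read-out and IC50 from Hill fits.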

[10] = qHTS assay for small molecule activators of the p53 signaling pathway (AID 651743; active = well fitted activation curve with a large enough effect in the signal ratio, not every such curve was filed as active; the % refers to the signal ratio; also: series mostly up to about 92 µM; % of control where 0% means no effect); conditions: HCT-116 p53RE-bla, beta-lactamase FRET ratio, 16 h; activation: stronger effect = higher value
Procedure, shortened: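 Screen for p53 pathway agonists uses stably transfected p53RE-bla HCT-116 cells, 4,000 per well, treated 16 h at 37 C with compounds in DMSO.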

[11] = qHTS assay for small molecule activators of the nuclear factor-kappa B (NF-kB) signaling pathway (AID 651749; active = well fitted activation curve with a large enough effect in the signal ratio; the % refers to the signal ratio; also: series mostly up to about 77 µM; % of control where 0% means no effect); conditions: NF-kB-bla ME-180 cells, beta-lactamase FRET ratio, 16 h; activation: stronger effect = higher value
Procedure, shortened: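 Stably transfected ME-180 line; NF-kB response element upstream of beta-lactamase. Treatment: compound or DMSO, 16 hr. Detection: fluorescent FRET substrate.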

[12] = qHTS assay for environmental chemicals that activate the Aryl hydrocarbon Receptor (AhR) signaling pathway (AID 651777); conditions: 1A2-DRE human hepatoma cells, luciferase, 24 h; activation: stronger effect = higher value; also: % of control where 0% means no effect; nearly all actives have a fitted effect of over 15% in size
Procedure, shortened: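 Stable CYP1A2 promoter/DRE-luciferase human hepatoma line treated 24 hr; One-Glo luminescence, 30 min RT.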

[13] = target: Peroxisome proliferator-activated receptor alpha (Homo sapiens) (UniProt Q07869); assay: qHTS assay for small molecule agonists of the peroxisome proliferator-activated receptor alpha (PPARalpha) signaling pathway (AID 651778); conditions: PathHunter PPARalpha complementation, chemiluminescence, 6 h; max response: stronger effect = higher value; also: % of control where 0% means no effect
Peroxisome proliferator-activated receptor alpha (Homo sapiens), sequence (Q07869 whole entry, looked up): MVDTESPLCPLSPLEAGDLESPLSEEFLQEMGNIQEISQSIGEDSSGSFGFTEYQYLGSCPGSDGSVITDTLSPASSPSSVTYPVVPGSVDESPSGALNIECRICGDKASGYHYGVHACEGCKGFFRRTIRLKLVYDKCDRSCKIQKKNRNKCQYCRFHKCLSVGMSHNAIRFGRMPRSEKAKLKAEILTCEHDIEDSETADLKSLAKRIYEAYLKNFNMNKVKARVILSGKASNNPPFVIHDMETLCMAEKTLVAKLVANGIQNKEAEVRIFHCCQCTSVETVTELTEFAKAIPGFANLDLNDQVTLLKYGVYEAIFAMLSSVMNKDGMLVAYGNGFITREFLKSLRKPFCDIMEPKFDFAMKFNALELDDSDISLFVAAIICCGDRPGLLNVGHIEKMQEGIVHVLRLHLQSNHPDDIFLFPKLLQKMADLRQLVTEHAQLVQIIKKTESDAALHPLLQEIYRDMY
Procedure, shortened: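 Chemiluminescence from complemented enzyme reported PPARalpha activation in cells after 6 hr of compound treatment at 37 C. The detection reagent was incubated for 60 min at room temperature, and compounds were scored as agonists.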

[14] = qHTS assay for small molecule agonists of the antioxidant response element (ARE) signaling pathway measured by Nrf2-dependant transcriptional activity (AID 720636; active = well fitted curve in the direction sought with a large enough effect in the repeat runs; an effect the other way counts as inactive or inconclusive;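 also: HepG2 cells with an ARE-driven luciferase reporter; % of control where 0% means no effect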)
Procedure, shortened: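 Reporter gene assay, HepG2 ARE-luc: 16 hr compound, 37 C, 5% CO2; read-out luciferase luminescence.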

[15] = qHTS assay for small molecule agonists of the antioxidant response element (ARE) signaling pathway measured by Nrf2-dependant transcriptional activity - cell viability counter screen (AID 720653; active = well fitted curve in the direction sought with a large enough effect in the repeat runs; an effect the other way counts as inactive or inconclusive; also: % is scaled to controls: 0 for no effect and ±100 for the full control effect); conditions: ARE-bla HepG2 viability, CellTiter-Glo ATP luminescence, 16 h; max response: stronger effect = lower value
Procedure, shortened: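 Cytotoxicity counter screen: intracellular ATP quantified by CellTiter-Glo luminescence in the same ARE-bla HepG2 plates, after 16 h compound exposure and a 2 h beta-lactamase substrate step.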

[16] = qHTS assay for cell viability of HEK293 cells (AID 743288); conditions: ATP luminescence (CellTiter-Glo), 18 h; max response: stronger effect = lower value; also: % is scaled to controls: 0 for no effect and ±100 for the full control effect; nearly all actives have a fitted effect of over 50% in size
Procedure, shortened: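 HEK293 parental, 2,000 cells/well; ≥5 h pre-incubation 37 C; pintool compound addition; 18 h, 37 C; CellTiter-Glo 30 min RT; luminescence read.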

[17] = qHTS assay for cell viability of the p53RE-bla HCT-116 cell line (AID 743292); also: % is scaled to controls: 0 for no effect and ±100 for the full control effect; nearly all actives have a fitted effect of over 55% in size
Procedure, shortened: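 Readout: CellTiter-Glo luminescence after 30 min RT. Treatment: compounds in DMSO, 16 h, 37 C. Cells: CellSensor p53RE-bla HCT-116, 4,000/well, preincubated 5 h.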

[18] = target: Nuclear receptor subfamily 1 group I member 2 (Rattus norvegicus) (UniProt Q9R1A7); assay: qHTS assay for small molecule activators of the rat pregnane X receptor (rPXR) signaling pathway (AID 651751; call rule not given here; also: 0% is about no effect); conditions: rPXR reporter cells, luciferase (One-Glo), 24 h
Nuclear receptor subfamily 1 group I member 2 (Rattus norvegicus), sequence (Q9R1A7 whole entry, looked up): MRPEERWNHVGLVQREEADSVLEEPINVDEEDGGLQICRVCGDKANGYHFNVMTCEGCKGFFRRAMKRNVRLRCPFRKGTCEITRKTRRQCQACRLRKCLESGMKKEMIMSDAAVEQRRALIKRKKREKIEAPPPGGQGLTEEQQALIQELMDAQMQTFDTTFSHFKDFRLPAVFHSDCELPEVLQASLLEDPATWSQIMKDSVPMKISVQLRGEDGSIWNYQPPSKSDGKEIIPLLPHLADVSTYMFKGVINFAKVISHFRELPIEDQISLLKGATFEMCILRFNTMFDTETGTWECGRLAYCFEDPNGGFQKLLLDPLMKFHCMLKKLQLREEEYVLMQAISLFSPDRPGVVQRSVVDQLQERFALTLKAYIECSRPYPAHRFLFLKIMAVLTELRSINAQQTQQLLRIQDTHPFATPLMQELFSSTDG

[19] = qHTS assay for small molecule activators of the human pregnane X receptor (PXR) signaling pathway (AID 720659; call rule not given here; also: 0% is about no effect)
[20] = target: Thyroid hormone receptor beta (Homo sapiens) (UniProt P10828); assay: qHTS assay for small molecule agonists of thyroid hormone receptor beta signaling (AID 588545; calls by dose curve)
Procedure, shortened: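 In this cell-based screen, titrated compounds act on HEK 293 cells held in medium with 2% charcoal/dextran FBS, NEAA and pyruvate for 18 hrs at 37 C. Responses are expressed relative to T3 (10 nM) as 100% and basal DMSO as 0%.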

SMILES	Potency [1]	outcome [2]	Potency [3]	outcome [4]	max response [5]	Potency [6]	max response [7]	max response [8]	activity change % (negative = inhibition) [9]	activation [10]	activation [11]	activation [12]	max response [13]	Potency [14]	max response [15]	max response [16]	Potency [17]	max response [18]	outcome [19]	Potency [20]
C=CCCCCCCCCC=O	inactive	inactive	inactive	inactive	-12%	inactive	-4.83%	-16.9% (inactive)	19.2% (inactive)	3.83% (inactive)	-0.972% (inactive)	0.287% (inactive)	-1.39% (inactive)	inactive	3.17% (inactive)	-14% (inactive)	inactive	-2.8% (inactive)	inactive	–
CCOC(=O)CCCCCCCCC(=O)OCC	inactive	inactive	inactive	–	3.8%	inactive	-7.52%	0.487% (inactive)	–	-5.93% (inactive)	–	0.108% (inactive)	-3.28% (inactive)	inactive	-13.4% (inactive)	-4.17% (inactive)	inactive	2.58% (inactive)	inactive	inactive
CCCCCCCCCCCC(=O)N(C)CC(=O)O	inactive	–	–	–	21.8%	inactive	7.91%	6.82% (inactive)	5.42% (inactive)	–	–	0.0412% (inactive)	–	inactive	–	-6.6% (inactive)	inactive	-2.95% (inactive)	inactive	inactive
OC1CCCCCCCCCCC1	inactive	inactive	inactive	–	10.2%	inactive	-1.99%	-4.46% (inactive)	–	4.17% (inactive)	0.918% (inactive)	1.93% (inactive)	-2.43% (inactive)	inactive	3.88% (inactive)	-8% (inactive)	inactive	-3.86% (inactive)	inactive	inactive
CCCCOCCOCCOCCO	inactive	inactive	inactive	inactive	-9.78%	inactive	1.39%	-1.08% (inactive)	-0.828% (inactive)	2.9% (inactive)	-0.915% (inactive)	1.2% (inactive)	-1.01% (inactive)	inactive	–	-2.85% (inactive)	inactive	2.44% (inactive)	inactive	inactive
CC1=CC2C3CC(C=C3C)C2C1 (stereo not drawn)	inactive	inactive	inactive	inactive	-8.84%	inactive	-10.9%	3.65% (inactive)	–	–	-0.782% (inactive)	-1.81% (inactive)	-1.19% (inactive)	inactive	1.82% (inactive)	-3.16% (inactive)	–	-0.63% (inactive)	inactive	inactive
O=C(OCC1CCC2OC2C1)C1CCC2OC2C1 (stereo not drawn)	inactive	inactive	inactive	inactive	-10.9%	inactive	1.3%	-6.03% (inactive)	1.74% (inactive)	2.61% (inactive)	1.33% (inactive)	1.05% (inactive)	0.673% (inactive)	–	-4.32% (inactive)	-11.2% (inactive)	inactive	1.7% (inactive)	inactive	inactive
CCOC(=O)CC(O)(CC(=O)OCC)C(=O)OCC	inactive	inactive	–	inactive	-10.3%	inactive	-3.18%	-3.42% (inactive)	13% (inactive)	-0.036% (inactive)	-1.34% (inactive)	0.341% (inactive)	0.853% (inactive)	inactive	–	3.07% (inactive)	inactive	-0.162% (inactive)	inactive	inactive
CC(Cl)(Cl)C(=O)OCCOc1cc(Cl)c(Cl)cc1Cl	inactive	inactive	inactive	inactive	-6.02%	inactive	-16.7%	0.808% (inactive)	–	-0.345% (inactive)	-1.51% (inactive)	1.95% (inactive)	6.22% (inactive)	–	2.91% (inactive)	-9.39% (inactive)	inactive	-0.3% (inactive)	–	–
C[Si]1(C)N[Si](C)(C)N[Si](C)(C)N1	inactive	inactive	inactive	–	-6.42%	inactive	-13.1%	-7.51% (inactive)	17.9% (inactive)	-5.2% (inactive)	-2.89% (inactive)	–	-0.733% (inactive)	inactive	-8.08% (inactive)	-3.76% (inactive)	inactive	1.59% (inactive)	inactive	inactive
c1cc(-c2ccncc2)ccn1	inactive	inactive	inactive	inactive	22%	inactive	17.1%	-37.6% (inactive)	-17.5% (inactive)	-5.33% (inactive)	-1.45% (inactive)	0.354% (inactive)	0.638% (inactive)	inactive	-5.96% (inactive)	-10.3% (inactive)	inactive	-2.25% (inactive)	inactive	inactive
CCCCOCC(C)OCC(C)O (stereo not drawn)	inactive	inactive	inactive	inactive	-14.7%	inactive	-15.5%	-6.81% (inactive)	-10.2% (inactive)	–	-0.368% (inactive)	0.285% (inactive)	-0.312% (inactive)	inactive	8.96% (inactive)	0.272% (inactive)	inactive	2.61% (inactive)	inactive	inactive
